# PubChem BioAssay (NCATS)
# Unmarked numbers belong to inactive results. Activity calls are given as the source filed them. Calls come from the whole dose curve; as a rule, active = well fitted inhibition curve with a large enough effect; inconclusive = small, poorly fitted or top-dose-only effect; inactive = flat fitted curve, though single readings scatter.
# Molecular target: Luciferin 4-monooxygenase (Photinus pyralis) (UniProt P08659)
# Assay: Primary firefly luciferase (FLuc) qHTS assay for identification of artifact compounds. (AID 1845220); note: nearly all actives have a fitted effect of over 60% in size;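 for activity change, negative = inhibition: plate controls were DMSO vehicle for no effect and no enzyme for full effect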
# Details: purified firefly luciferase, luminescence, 5 min; series mostly up to 54.1 µM; activity change, negative = inhibition: at the top concentration
# Outline: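 Reaction readout was CCD-imaged luminescence, taken 5 min after adding 10 nM purified firefly enzyme to compound-treated wells holding 10 uM luciferin and ATP in pH 7.6 buffer.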
SMILES,"activity change, negative = inhibition",outcome
C/C=C1/[C@H](O[C@@H]2O[C@H](CO)[C@@H](O)[C@H](O)[C@H]2O)OC=C(C(=O)OC)[C@H]1CC(=O)OCCc1ccc(O)c(O)c1,-5.77% [at 25.7 µM],
COc1cc(CCCO)ccc1O[C@@H]1O[C@H](CO)[C@@H](O)[C@H](O)[C@H]1O,,inactive
CCC(C)C(=O)OC[C@H]1O[C@H](O[C@H]2O[C@H](CO)[C@@H](O)[C@H](O)[C@H]2O)[C@H](O)[C@@H](O)[C@@H]1O (some centres undefined),2.89% [at 25.7 µM],
CCCN1CCC[C@@H](c2cccc(S(C)(=O)=O)c2)C1,-5.16%,
CO[C@@H]1[C@]2(O)C(=O)N3/C=C\C(C)(C)c4[nH]c5ccccc5c4/C=C\3C(=O)N2[C@]23[C@H](CO)C(C)(C)N2c2ccccc2[C@]13O,2.46% [at 25.7 µM],
C/C=C/C1OC2=C(C(=O)OC2(C)O)C(O)C1O (centres undefined),-1.14%,
O=C(NC/C=C/CN1CCN(c2cccc(Cl)c2Cl)CC1)c1ccc(-c2ccccn2)cc1,,inactive
C/C(=C\CC/C(C)=C/CC[C@]1(C)CCc2cc(O)cc(C)c2O1)CC/C=C(\C)C(=O)O,0.0838% [at 25.7 µM],
CC(=O)OC1C(CO)OC(O[C@H]2[C@H](OC(=O)[C@]34CCC(C)(C)C[C@H]3C3=CCC5[C@@]6(C)CC[C@H](O[C@@H]7O[C@H](C(=O)O)[C@@H](O)[C@H](O[C@@H]8OC[C@@H](O)[C@H](O)[C@H]8O)[C@H]7O[C@@H]7O[C@H](CO)[C@H](O)[C@H](O)[C@H]7O)[C@@](C)(C=O)C6CC[C@@]5(C)[C@]3(C)C[C@H]4O)O[C@H](C)[C@H](OC3OC(C)C(OC4OCC(O)C(O)C4O)C(O)C3O)[C@@H]2O)C(O)C1O (some centres undefined),2.42% [at 11.6 µM],
CC(O)C/C=C/C=C/C(=O)OC1C=C2COC(=O)C2(O)C2(C)CCCC(C)(C)C12 (centres undefined),,inactive
C[C@@H]1O[C@@H](O[C@H]2[C@H](O)[C@@H](O)[C@H](OC[C@H]3O[C@@H](OC(=O)[C@]45CCC(C)(C)C[C@H]4C4=CCC6[C@@]7(C)C[C@@H](O)[C@H](O)[C@@](C)(CO)C7[C@H](O)C[C@@]6(C)[C@]4(C)CC5)[C@H](O)[C@@H](O)[C@@H]3O)O[C@@H]2CO)[C@H](O)[C@H](O)[C@H]1O (some centres undefined),0.345% [at 11.6 µM],
C=C1CC/C=C(/C(=O)O)CCC2C1CC2(C)C (centres undefined),,inactive
CCOc1ncc(S(=O)(=O)N2CCN(CC)CC2)cc1-c1nc2c(CC)n(CCOC)nc2c(=O)[nH]1,,inactive
O=C1C[C@@]2(C(=O)N1)C(=O)N(Cc1ccc(Br)cc1F)C(=O)c1cccn12,-6.85%,
COCC1OC(n2cnc3c(=O)[nH]cnc32)C(O)C1O (centres undefined),0.497%,
O=C(OC[C@H]1O[C@@H](Oc2ccccc2COC(=O)C2(O)C=CCCC2O)[C@H](O)[C@@H](O)[C@@H]1O)c1ccccc1 (some centres undefined),-13.4% [at 25.7 µM],
C=C1C(OC(C)=O)[C@@]23CCC4[C@](C)(C(=O)O)CCC[C@@]4(C)[C@]2(O)CC[C@H]1C3 (some centres undefined),-12.6%,
C[C@H]1CCN2C[C@]34C[C@@]5(C(=O)Nc6c5ccc5c6OC=CC(C)(C)O5)C(C)(C)C3C[C@]12C(=O)N4C (some centres undefined),1.84% [at 25.7 µM],
CC(CCc1ccc(O)cc1)O[C@@H]1O[C@H](CO[C@@H]2OC(CO)[C@H](O)[C@H]2O)[C@@H](O)[C@H](O)[C@H]1O (some centres undefined),1.07% [at 25.7 µM],
CC1=CC(=O)C2C(C)(C)CCC[C@]2(C)[C@H]1CC[C@H](C)CC(=O)O (some centres undefined),,inactive

SMILES,"activity change, negative = inhibition",outcome
O=C(OC1C=C(CO)C2C(OC3OC(CO)C(O)C(O)C3O)OC=CC12O)c1ccc(O)cc1 (centres undefined),-4.16% [at 25.7 µM],
COC(=O)C1=COC(O[C@@H]2O[C@H](CO)[C@@H](O)[C@H](O)[C@H]2O)[C@@H]2[C@@](C)(O)[C@@H](OC(=O)/C=C/c3ccccc3)C[C@]12O (some centres undefined),0.112% [at 25.7 µM],
C/C=C(/C)C(=O)O[C@H]1C[C@]2(C)O[C@@H]2[C@@H](OC(C)=O)[C@@]2(C)CC[C@@](O)(C(C)C)[C@H]12,4.29%,
CC(=O)N[C@H]1[C@H](O[C@H]2CC[C@]3(C)C4CC=C5[C@@H]6CC(C)(C)CC[C@]6(C(=O)O)[C@H](O)C[C@@]5(C)[C@]4(C)CC[C@H]3C2(C)C)O[C@H](CO)[C@@H](O)[C@@H]1O (some centres undefined),-10.2% [at 25.7 µM],
CC(CC(C)O[C@@H]1O[C@H](CO)[C@@H](O)[C@H](O)[C@H]1O)OC(=O)/C=C/c1ccc(O)cc1 (some centres undefined),,inactive [at 25.7 µM]
COC(=O)C1=CO[C@@H](O[C@@H]2O[C@H](CO)[C@@H](O)[C@H](O)[C@H]2O)[C@H]2[C@@H]1[C@H](O)[C@H](O)[C@]2(C)O,,inactive [at 25.7 µM]
N#Cc1cc(-c2n[nH]c(-c3ccncc3)n2)ccn1,,inactive
Cc1cc(CNC(=O)c2cc(C(=O)NCc3ccc(F)c(C)c3)ncn2)ccc1F,2.85%,
C[C@]12CCC[C@](C)(C(=O)O)C1CCC13CC(CO)C(CCC12)C3 (some centres undefined),4.95%,
CCCC(C(=O)O)c1c(C)nc2ccc(Cl)cc2c1-c1ccccc1 (centres undefined),-2.85%,
COc1ccc(CC(NC(C)=O)C(=O)O)cc1 (centres undefined),2.23%,
C=C1CC[C@@]2(OC1)O[C@H]1CC3[C@@H]4CC=C5C[C@H](O[C@H]6OC[C@@H](O)C(O)[C@@H]6O[C@@H]6O[C@@H](C)[C@H](O)[C@@H](O[C@@H]7O[C@H](CO)[C@@H](O)[C@H](O)[C@H]7O)[C@H]6O)C[C@@H](O)[C@]5(C)C4CC[C@]3(C)[C@H]1[C@@H]2C (some centres undefined),-10.8% [at 11.6 µM],
COCCN1CCC(C(=O)NO)(S(=O)(=O)c2ccc(Oc3ccc(OC(F)(F)F)cc3)cc2)CC1,1.95%,
COc1cccc(OC)c1-c1ccc(C[C@H](NC(=O)c2c(Cl)cccc2Cl)C(=O)O)cc1,4.7%,
Cc1onc(-c2c(Cl)cccc2Cl)c1CC(=O)NCc1ccc(OCC(F)(F)F)nc1,2.49%,
COC(=O)C1=CO[C@@H](O[C@@H]2O[C@H](CO)[C@@H](O)[C@H](O)[C@H]2O)[C@@H]2C(CO)=CC[C@H]12,2.31%,
C=C1[C@@H]2CC[C@@]3(C)[C@H](c4ccoc4)OC(=O)C[C@]13O[C@H]1CC(=O)C(C)(C)[C@H](C(O)C(=O)OC)[C@]12C (some centres undefined),0.935% [at 25.7 µM],
CCCCC(=O)N1c2ccccc2NC2=C(C(=O)CCC2)C1c1ccccc1Cl (centres undefined),1.29%,
CCNC(=O)OC1CCN(c2nncc3cc(OC)c(OC)cc23)CC1,-12.9%,
